Test [1] can be described thus: E. coli DRC41 culture turbidity changes, primary screen, E. coli filamentation inducer project, strain DRC41, OD650, 48 h (AID 1152).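 Further: E. coli MC1000 strain DRC41 lacking acrAB efflux pump and sulA.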 The following applies: E. coli DRC41 (acrAB sulA), higher = more signal, called active from +8 up or from −8 down.
A short description of test [2]: small-molecule binders of probe aLefty1, primary screen, biochemical, small-molecule microarray, 635/667 nm fluorescence (AID 1153).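 Further: score merges spot fluorescence with signal-to-noise ratio from the scanned slide images.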 The following applies: higher = more signal.
Test [3] can be described thus: PSAC antagonists in infected red cells, primary screen, cell-based, P. falciparum Indochina, OD700, 1 h (AID 1154). The following applies: P. falciparum Indochina infected RBC osmotic lysis, higher = more signal, called active from +8 up or from −8 down.
The nature of test [4]: PSAC antagonists in infected red cells, primary screen, cell-based, P. falciparum Indochina, OD700, 2 h (AID 1155).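 Further: lysis reports solute entry through the parasite surface anion channel PSAC; channel blockers reduce lysis of infected cells.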 The following applies: P. falciparum Indochina infected erythrocytes, osmotic lysis OD700; higher = more signal, called active from +8 up or from −8 down.
The nature of test [5]: osmotic lysis modulators in infected erythrocytes, primary screen, PSAC antagonist project, cell-based, P. falciparum Indochina, OD700, 3 h (AID 1156). The following applies: higher = more signal, called active from +8 up or from −8 down.
Test [6] can be described thus: PSAC antagonists in infected red cells, primary screen, cell-based, P. falciparum Indochina, OD700, 18 h (AID 1157). The following applies: P. falciparum Indochina infected erythrocytes, osmotic lysis OD700, 18 h; higher = more signal, called active from +8 up or from −8 down.
The nature of test [7]: modulators of S6 phosphorylation in cells, primary screen, cell-based, A549, cytoblot, luminescence, serum-stimulated (AID 1158).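 Further: serum-stimulated A549 lung adenocarcinoma cells; signal is phosphorylated S6 detected by cytoblot immunostaining with HRP secondary.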 The following applies: A549 phospho-S6 cytoblot, 5 h, higher = more signal.
Test [8] deals with NADPH oxidase 2 (Homo sapiens) (UniProt P04839). Briefly: NOX2-dependent H2O2 signal modulators, primary screen, NOX inhibitor project, cell-based, HEK293-NOX2, PMA-stimulated, Amplex Red fluorescence (AID 1159). Further: test concentration not given here. The following applies: 45 min, higher = more signal, called active from +8 up or from −8 down.
Chain of NADPH oxidase 2 (Homo sapiens) (P04839 whole entry, looked up): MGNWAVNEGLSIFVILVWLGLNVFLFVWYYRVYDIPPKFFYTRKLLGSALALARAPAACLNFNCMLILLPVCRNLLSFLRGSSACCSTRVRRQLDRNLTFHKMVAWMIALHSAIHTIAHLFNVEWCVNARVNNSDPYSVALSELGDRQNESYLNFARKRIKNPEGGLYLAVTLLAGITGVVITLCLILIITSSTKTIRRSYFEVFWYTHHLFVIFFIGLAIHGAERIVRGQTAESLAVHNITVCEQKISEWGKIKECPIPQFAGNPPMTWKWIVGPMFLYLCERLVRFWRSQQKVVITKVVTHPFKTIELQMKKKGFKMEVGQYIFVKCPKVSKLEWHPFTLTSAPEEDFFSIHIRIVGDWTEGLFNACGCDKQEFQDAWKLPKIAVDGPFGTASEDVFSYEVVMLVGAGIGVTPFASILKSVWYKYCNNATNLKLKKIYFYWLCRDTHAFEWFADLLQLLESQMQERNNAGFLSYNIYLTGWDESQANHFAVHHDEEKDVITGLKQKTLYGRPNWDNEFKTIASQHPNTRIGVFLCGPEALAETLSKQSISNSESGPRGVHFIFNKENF
The target in test [9] is NADPH oxidase 4 (Homo sapiens) (UniProt Q9NPH5). The experiment in a line: NOX4-dependent H2O2 signal modulators, primary screen, NOX inhibitor project, cell-based, HEK293-NOX4, tetracycline-induced, Amplex Red fluorescence (AID 1160). The following applies: 45 min, higher = more signal, called active from +8 up or from −8 down.
Chain of NADPH oxidase 4 (Homo sapiens) (Q9NPH5 whole entry, looked up): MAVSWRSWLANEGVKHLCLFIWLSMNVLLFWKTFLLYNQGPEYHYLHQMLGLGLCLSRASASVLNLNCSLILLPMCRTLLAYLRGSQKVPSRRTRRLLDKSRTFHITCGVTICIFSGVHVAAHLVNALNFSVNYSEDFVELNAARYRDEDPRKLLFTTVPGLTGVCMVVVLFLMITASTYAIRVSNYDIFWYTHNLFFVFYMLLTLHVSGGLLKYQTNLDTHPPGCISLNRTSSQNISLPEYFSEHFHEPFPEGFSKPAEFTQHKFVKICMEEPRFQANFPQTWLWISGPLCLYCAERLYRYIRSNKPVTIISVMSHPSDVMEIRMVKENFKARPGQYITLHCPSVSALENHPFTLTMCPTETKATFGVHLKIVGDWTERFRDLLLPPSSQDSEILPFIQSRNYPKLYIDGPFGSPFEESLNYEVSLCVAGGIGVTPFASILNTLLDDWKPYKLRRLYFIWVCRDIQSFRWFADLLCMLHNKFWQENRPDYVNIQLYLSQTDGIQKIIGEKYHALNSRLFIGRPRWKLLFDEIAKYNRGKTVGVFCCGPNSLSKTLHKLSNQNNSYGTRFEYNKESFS
Test [10] deals with NADPH oxidase 5 (Homo sapiens) (UniProt Q96PH1). Briefly: NOX5-dependent H2O2 signal modulators, primary screen, NOX inhibitor project, cell-based, HEK293-NOX5, Amplex Red fluorescence (AID 1161). The following applies: HEK293-NOX5, ionomycin, 45 min, higher = more signal.
Chain of NADPH oxidase 5 (Homo sapiens) (Q96PH1 whole entry, looked up): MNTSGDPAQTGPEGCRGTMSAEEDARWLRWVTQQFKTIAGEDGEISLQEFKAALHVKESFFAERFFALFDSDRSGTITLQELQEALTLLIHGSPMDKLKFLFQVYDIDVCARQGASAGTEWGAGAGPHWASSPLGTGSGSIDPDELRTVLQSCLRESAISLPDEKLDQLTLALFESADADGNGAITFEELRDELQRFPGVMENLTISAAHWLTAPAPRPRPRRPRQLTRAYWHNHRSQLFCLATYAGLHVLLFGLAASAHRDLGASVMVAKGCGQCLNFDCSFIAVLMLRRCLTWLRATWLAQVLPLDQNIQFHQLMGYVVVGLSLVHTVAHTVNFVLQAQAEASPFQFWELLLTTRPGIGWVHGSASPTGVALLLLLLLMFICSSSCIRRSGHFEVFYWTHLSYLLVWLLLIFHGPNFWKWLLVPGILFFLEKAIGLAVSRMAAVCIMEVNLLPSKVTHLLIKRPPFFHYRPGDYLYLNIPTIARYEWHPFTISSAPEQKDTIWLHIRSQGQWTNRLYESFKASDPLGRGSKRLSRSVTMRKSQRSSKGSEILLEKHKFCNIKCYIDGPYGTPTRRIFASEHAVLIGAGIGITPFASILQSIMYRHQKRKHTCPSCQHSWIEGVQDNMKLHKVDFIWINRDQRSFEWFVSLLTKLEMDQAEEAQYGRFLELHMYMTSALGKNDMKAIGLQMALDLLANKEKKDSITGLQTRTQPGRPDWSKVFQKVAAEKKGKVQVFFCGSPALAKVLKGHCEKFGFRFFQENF
Test [11] is described as follows: A549 cell viability effects, profiling panel, calcein-AM fluorescence, 48 h, basal (AID 1162). Further: test concentration not given here. The following applies: higher = more signal.
Test [12] is described as follows: adipocyte viability effects, profiling panel, cell-based, 3T3-L1 adipocytes, calcein-AM fluorescence, 48 h, basal (AID 1163). Further: test concentration not given here. The following applies: 3T3-L1 adipocytes viability, higher = more signal.
Test [13] is described as follows: HepG2 cell viability effects, profiling panel, calcein-AM fluorescence, 48 h, basal (AID 1164). Further: test concentration not given here. The following applies: higher = more signal.
Test [14] in a line: MM1S cell viability effects, profiling panel, calcein-AM fluorescence, 48 h, basal (AID 1165).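 Further: viability of MM1S multiple myeloma cells under basal unstimulated conditions; test concentration not given here.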 The following applies: higher = more signal.
Test [15] is described as follows: basal RPMI8226 viability, no added stimulus, profiling panel, cell-based, calcein-AM fluorescence, 48 h, PK04 Diversity Set (AID 1166).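 Further: cells grown under basal conditions without added stimulus; test concentration not given here.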 The following applies: RPMI8226 myeloma viability, higher = more signal.
Test [16] in a line: basal HepG2 mitochondrial membrane potential changes, profiling panel, cell-based, JC-1 fluorescence, 24 h, 100 nL compound (AID 1167). Further: test concentration not given here. The following applies: higher = more signal.
Test [17] can be described thus: basal 3T3-L1 adipocyte mitochondrial potential changes, profiling panel, cell-based, JC-1 fluorescence, 3T3-L1 adipocytes, 24 h, 100 nL compound (AID 1168). Further: test concentration not given here. The following applies: JC-1 mitochondrial fluorescence, higher = more signal, called active from +8 up or from −8 down.
The nature of test [18]: basal RPMI8226 mitochondrial membrane potential changes, profiling panel, cell-based, JC-1 fluorescence, 24 h, 100 nL compound (AID 1169). Further: test concentration not given here. The following applies: RPMI8226 myeloma, JC-1 mitochondrial potential fluorescence, higher = more signal.
Test [19] in a line: basal MM1S mitochondrial membrane potential changes, profiling panel, cell-based, JC-1 fluorescence, 24 h, 100 nL compound (AID 1170). Further: test concentration not given here. The following applies: higher = more signal.
Test [20] is described as follows: A549 lung cancer cell viability effects, profiling panel, resazurin fluorescence, 24 h, PK04 Diversity Set (AID 1171). Further: test concentration not given here. The following applies: higher = more signal, called active from +8 up or from −8 down. (In general: Alamar Blue is a resazurin reagent that responds to reducing activity.)

These results are taken from PubChem BioAssay.

Active and inactive are the calls of the source.

As for `CC(C)[C@@H](C(=O)O)n1cc(-c2ccccc2)nn1`, the z-score in test [1] was -1.08 (inactive); in test [3], 0.354 (inactive); in test [4], 0.217 (inactive); in test [5], -0.406 (inactive); in test [6] it was 0.0394 (inactive); in test [7] it was -0.299. In addition, the z-score in test [8] was -0.7 (inactive); in test [9], 0.521 (inactive); in test [10], -0.167; in test [11] it was -0.633; in [12], -0.582; in test [13], -0.354. Moreover, the z-score was -0.117 in test [14]; -0.887 in test [15]; -1.36 in test [16]; -1.2 (inactive) in test [17]; 0.00787 in test [18]; 0.00093 in [19]. Further, the z-score in test [20] was -0.423 (inactive). The same compound yielded a composite z-score in test [2] of 0.241.
Take `N#Cc1ccc(C(O)C2C=CC3C(=O)N(c4ccccc4)C(=O)C3N2Nc2ccc([N+](=O)[O-])cc2)cc1` (stereo not given): the z-score in [1] is -0.955 (inactive); in test [3], 25.8 (active); in test [4], 12.8 (active); in test [5] it was 2.25 (inactive); in test [6] it was 1.56 (inactive); in [7], -0.283. Besides, the z-score in [8] is -0.562 (inactive); in [9], -2.25 (inactive); in [10], -1.83; in test [11] it was -0.211; in test [12] it was -1.46; in test [13], 0.436. For the same compound, the z-score was -0.0671 in test [14]; -0.333 in [15]; -2.66 in test [16]; -1.78 (inactive) in test [17]; 0.5 in [18]; -1.43 in [19]. Further, the z-score in [20] is -0.233 (inactive). For the same compound, in test [2], the composite z-score was determined as 0.391.
With `COC(=O)c1ccc([C@H](NC(=O)c2ccccc2)[C@]2(C)C[C@H]2C2CCCCC2)cc1`, the z-score is -2.26 (inactive) in [1]; 8.84 (active) in [3]; 1.56 (inactive) in test [4]; -0.281 (inactive) in [5]; 0.692 (inactive) in test [6]; 0.0094 in test [7]. Also, the z-score in [8] is 0.0662 (inactive); in test [9], -0.602 (inactive); in test [10], 1.22; in test [11] it was -0.844; in [12], -1.92; in test [13] it was -0.949. The z-score in test [14] is -0.831; in [15], -0.733; in test [16], -1.15; in test [17], -1.16 (inactive); in [18], 0.624; in test [19] it was -1.33. The z-score in test [20] was 0.768 (inactive). For the same compound, the composite z-score in [2] amounted to 0.718.
With `C=CCC(OC(C)=O)[C@@H]1[C@@H](N(Cc2ccc(-c3ccccc3)cc2)C(=O)c2ccc(C)cc2)c2cc(OCCCO)ccc2N1C(=O)c1ccc2ccccc2c1` (stereo not given in full), the z-score in test [1] was 2.09 (inactive); in [3] it was 0.0032 (inactive); in [4] it was -0.792 (inactive); in test [5] it was -1.31 (inactive); in test [6], -1.33 (inactive); in test [7], 1.18. The z-score in [8] is -0.167 (inactive); in test [9] it was 0.972 (inactive); in test [10], 1.94; in test [11] it was 2.26; in test [12] it was 0.558; in [13], 1.71. In addition, the z-score in test [14] was 0.697; in test [15], -0.481; in test [16] it was 3.18; in [17], -0.379 (inactive); in [18] it was 0.0174; in test [19], 0.593. Moreover, in [20], the z-score is 0.864 (inactive). This compound also registered a composite z-score in [2] of 0.0367.
